From PubChem BioAssay
The source made the active and inactive calls.

test: forskolin-driven CRE-LacZ activity in PC12 – cell-based, CRE-LacZ reporter, forskolin-stimulated, primary screen (AID 1146); conditions: luminescence, 4.5 h, higher = more signal, called active from +8 up or from −8 down;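 also: PC12 cells with 6xCRE LacZ reporter stimulated by forskolin 10 µM; beta-galactosidase reporter signal reflecting CREB driven transcription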

z-score, inactive:
C=CCOC(=O)[C@@H]1[C@H]2C(=O)O[C@H](c3ccccc3)[C@H](c3ccccc3)N2[C@H](c2ccc(OCCOC(=O)[C@H]3C[C@H]4C(=O)N5CCC[C@H]5C(=O)N4[C@H]3c3ccc(O)cc3)cc2)[C@@]12C(=O)Nc1ccccc12 -1.32, C[C@@H]1CC[C@H]2C(=O)N3[C@@H](CC[C@@H](C)[C@@H]3c3cccc(N4CCOCC4)c3)C(=O)N2[C@H]1c1cccc(N2CCOCC2)c1 -0.84, COc1ccc(-c2ccccc2[C@@H]2N[C@H](C(=O)O)CC[C@H]2C)cc1 -0.902, CN1CCC(CCCO)=CC1C1CC1 (configuration not stated) -1.36, C=CCC(OC(C)=O)[C@@H]1[C@@H](N(Cc2cc3ccccc3o2)C(=O)c2ccc(C)cc2)c2cc(OCCCO)ccc2N1C(=O)c1ccc2ccccc2n1 (some centres not stated) -0.273, C[C@H]1COC(=O)[C@H](Cc2ccccc2)NC(=O)[C@@H](C)COC(=O)[C@H](Cc2ccccc2)NC1=O -0.837, CCN1C(C)=C(C(=O)OC)[C@@H](c2ccccc2)N2C(=O)[C@@]3(C(=O)OC)O[C@@]12[C@@H]1C(=O)N(c2ccccc2)C(=O)[C@@H]13 -1.28, CCCC/C=C/[C@H]([C@@H](O)Cc1ccccc1)N(CC#Cc1ccccc1)Cc1ccccc1Br -0.967, Cc1ccc(S[C@]2(C(=O)NCCCN(C)C)CC(=O)N(C3CCCCC3)[C@@H]2c2ccc(CO)cc2I)cc1 1.42, CO[C@@H]1COC(=O)[C@H](C)NC(=O)CC=C[C@@H](C)[C@H](NS(=O)(=O)c2ccc(C)cc2)COC(=O)CC=C[C@@H]1C -0.445, C=CCNC(=O)[C@H]1[C@@H]2C(=O)O[C@@H](c3ccccc3)[C@@H](c3ccccc3)N2[C@@H](c2ccccc2OCCO)[C@]12C(=O)N(C(=O)OCCOC)c1ccc(C#CCC(C(=O)OC)C(=O)OC)cc12 0.105, CC(=O)NCCCC[C@@H]1NC(=O)[C@@H]2C[C@H](C(=O)NCCCCCCN(C)C)[C@H](c3ccc(O)cc3)N2C1=O -1.19, O=C(NCC(O)CO)[C@]1(Cc2ccccc2)N=C(c2ccc(OCCCO)cc2)O[C@@H]1c1ccccc1 (some centres not stated) -1.08, C[C@H]1NC(=O)[C@@H](C)NC(=O)[C@@]23C(=O)N[C@@H](Cc4ccccc4)C2[C@H](C)[C@@]2(C)O[C@H]2C3/C=C/C/C=C\CNC1=O (some centres not stated) -1.32, CC(C)N1CC=CC23O[C@@H]4/C=C\CCCOC(=O)C4[C@H]2C(=O)N(CCO)[C@@H]3C1=O (some centres not stated) -0.457, C=CC[C@]1(C(=O)O)N=C(c2ccc(OCCCO)cc2)O[C@H]1c1ccccc1 -1.04, CC(C)CNC(=O)[C@@]1(C)c2ccccc2C(=O)N(Cc2ccc(OC(F)(F)F)cc2)[C@H]1c1ccc(CO)cc1 -0.569, CO[C@H]1COC(=O)[C@H](Cc2ccccc2)NC(=O)CC=C[C@@H](C)[C@H](OC)COC(=O)CC=C[C@@H]1C -1.15, C=C(COC)/C(=C/C[C@@H](OC(=O)c1ccncc1)c1ccc(OCCO)cc1)c1cc(C(=O)OC)ccc1OC -2.02, CSCC[C@@H]1NC(=O)CC=C[C@@H](C)COC(=O)[C@H](CCSC)NC(=O)CC=C[C@@H](C)COC1=O -0.837, O=C1OCC=C[C@H]2OC34C=CCN(Cc5ccccc5)C(=O)[C@H]3N(CCCCCO)C(=O)[C@@H]4[C@@H]12 (some centres not stated) -0.679, Cc1ccc(S[C@]2(C(=O)NCCN3CCOCC3)CC(=O)N(C3Cc4ccccc4C3)[C@@H]2c2ccc(CO)cc2I)cc1 0.174, COC(=O)C[C@H]1O[C@]2(C(=O)N(C)c3ccccc32)[C@@H](C)[C@@H]1[Si](C)(C)c1ccc(OC)cc1 -1.58, CC/C=C/C(=O)N(C[C@@H]1CCCO1)[C@@H]1CC(C(=O)NCCO)=C[C@H](Oc2c(I)cc(CO)cc2OC)[C@H]1O -2.41, C=C[C@H](OC)[C@@H](OC(=O)Nc1ccc(SC)cc1)c1ccc(OC)c(O)c1 -1.26, CN1C2C=C(c3ccc(CO)cc3)C(C3C(=O)N(C(N)=O)C(=O)C32)C1c1cccs1 (configuration not stated) -1.5, C=CCN(C(=O)C1N(c2ccc(CCO)cc2)C(=O)C2C(C(=O)O)C3C=CC21O3)C(C)(C)C (configuration not stated) -0.819
